# Data: PubChem BioAssay (NCI)
# Compounds without any hit were thinned out: in the full panel of roughly 83,000, 20% have a hit.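 Values shown are percent growth following 48 h exposure of cells in 96-well plates to a single concentration of compound; below 10 was considered active.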 A number with no mark means an inactive call. Active and inactive are the calls of the source.
# Tested on: MDA-MB-468 breast
# Experiment: NCI-60 one-dose screen, 48 h (100 = growth as untreated, 0 = no growth, -100 = all killed)
# Details: 10 µM unless noted
row,SMILES,growth
1,CCCCCCCCCCCCCCCCCC(=O)OCCCCCCCCCCCCC,117%
2,c1ccc(CO[C@H]2CO[C@H]3[C@@H]2OC[C@H]3OCc2ccccc2)cc1,112%
3,CC12O[C@H](C[C@@H](OC(=O)CCC(=O)O)[C@H]1O)n1c3ccccc3c3c4c(c5c6ccccc6n2c5c31)C(=O)NC4=O,25.9%
4,Oc1c(Cl)cc(Cl)cc1CNc1nccnn1,109%
5,CN(C[C@@H]1COCCO1)S(=O)(=O)Nc1ccc2ccc3ncc(-c4cnn(C)c4)cc3c(=O)c2c1,49.9%
6,CCN1C(=O)N(CC)C2Nn3c(s/c(=C\c4ccccc4F)c3=O)=NC21 (stereo not given),28.9%
7,O=[N+]([O-])c1ccc(N/N=C/c2ccccc2O)nc1,10.3%
8,CC1=C/C(O)CC(=O)Cc2nc(co2)C(=O)N2CCC=C2C(=O)OC(C(C)C)C(C)/C=C\C(=O)NC/C=C\1 (stereo not given),54.5%
9,COc1ccc(C(=O)c2cc(C)c(OC)c(C)c2)c(OC)c1O,20.4%
10,Nc1ccccc1NC(=O)c1ccc(NC(=O)C/C=C/c2cccnc2)cc1,-7.27% (active)
